Active and inactive are the calls of the source.

A short description of experiment [1]: E. coli DRC41 culture turbidity changes, primary screen, E. coli filamentation inducer project, strain DRC41, OD650, 48 h (AID 1152).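 Note: E. coli MC1000 strain DRC41 lacking acrAB efflux pump and sulA.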 Conditions: E. coli DRC41 (acrAB sulA), higher = more signal, called active from +8 up or from −8 down.
Experiment [2] in a line: small-molecule binders of probe aLefty1, primary screen, biochemical, small-molecule microarray, 635/667 nm fluorescence (AID 1153).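 Note: score merges spot fluorescence with signal-to-noise ratio from the scanned slide images.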 To be noted: higher = more signal.
A short description of experiment [3]: PSAC antagonists in infected red cells, primary screen, cell-based, P. falciparum Indochina, OD700, 1 h (AID 1154). To be noted: P. falciparum Indochina infected RBC osmotic lysis, higher = more signal, called active from +8 up or from −8 down.
Experiment [4] can be described thus: PSAC antagonists in infected red cells, primary screen, cell-based, P. falciparum Indochina, OD700, 2 h (AID 1155).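 Note: lysis reports solute entry through the parasite surface anion channel PSAC; channel blockers reduce lysis of infected cells.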 To be noted: P. falciparum Indochina infected erythrocytes, osmotic lysis OD700; higher = more signal, called active from +8 up or from −8 down.
A short description of experiment [5]: osmotic lysis modulators in infected erythrocytes, primary screen, PSAC antagonist project, cell-based, P. falciparum Indochina, OD700, 3 h (AID 1156). To be noted: higher = more signal, called active from +8 up or from −8 down.
Experiment [6] is described as follows: PSAC antagonists in infected red cells, primary screen, cell-based, P. falciparum Indochina, OD700, 18 h (AID 1157). Conditions: P. falciparum Indochina infected erythrocytes, osmotic lysis OD700, 18 h; higher = more signal, called active from +8 up or from −8 down.
The nature of experiment [7]: modulators of S6 phosphorylation in cells, primary screen, cell-based, A549, cytoblot, luminescence, serum-stimulated (AID 1158).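 Note: serum-stimulated A549 lung adenocarcinoma cells; signal is phosphorylated S6 detected by cytoblot immunostaining with HRP secondary.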 Conditions: A549 phospho-S6 cytoblot, 5 h, higher = more signal.
In experiment [8] the target is NADPH oxidase 2 (Homo sapiens) (UniProt P04839). Briefly: NOX2-dependent H2O2 signal modulators, primary screen, NOX inhibitor project, cell-based, HEK293-NOX2, PMA-stimulated, Amplex Red fluorescence (AID 1159). Note: test concentration not given here. To be noted: 45 min, higher = more signal, called active from +8 up or from −8 down.
Experiment [9] deals with NADPH oxidase 4 (Homo sapiens) (UniProt Q9NPH5). The experiment in a line: NOX4-dependent H2O2 signal modulators, primary screen, NOX inhibitor project, cell-based, HEK293-NOX4, tetracycline-induced, Amplex Red fluorescence (AID 1160). Conditions: 45 min, higher = more signal, called active from +8 up or from −8 down.
Experiment [10] addresses NADPH oxidase 5 (Homo sapiens) (UniProt Q96PH1). The experiment in a line: NOX5-dependent H2O2 signal modulators, primary screen, NOX inhibitor project, cell-based, HEK293-NOX5, Amplex Red fluorescence (AID 1161). To be noted: HEK293-NOX5, ionomycin, 45 min, higher = more signal.

Chain of NADPH oxidase 4 (Homo sapiens) (Q9NPH5 whole entry, looked up): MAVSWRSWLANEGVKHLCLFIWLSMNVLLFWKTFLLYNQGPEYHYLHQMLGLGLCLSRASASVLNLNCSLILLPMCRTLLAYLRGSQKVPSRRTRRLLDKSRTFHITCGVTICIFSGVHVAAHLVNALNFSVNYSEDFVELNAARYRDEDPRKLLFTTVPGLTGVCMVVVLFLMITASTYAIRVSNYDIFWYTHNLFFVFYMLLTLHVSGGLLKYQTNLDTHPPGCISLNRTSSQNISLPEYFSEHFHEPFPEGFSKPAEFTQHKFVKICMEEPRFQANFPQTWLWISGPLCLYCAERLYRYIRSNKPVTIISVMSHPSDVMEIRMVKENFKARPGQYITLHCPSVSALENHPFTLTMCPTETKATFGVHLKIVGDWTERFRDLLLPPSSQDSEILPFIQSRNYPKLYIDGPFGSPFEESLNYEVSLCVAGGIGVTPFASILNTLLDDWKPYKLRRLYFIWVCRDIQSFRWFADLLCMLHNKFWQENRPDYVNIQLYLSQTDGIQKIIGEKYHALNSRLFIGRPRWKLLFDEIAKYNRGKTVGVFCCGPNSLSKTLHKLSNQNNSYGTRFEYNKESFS
Chain of NADPH oxidase 5 (Homo sapiens) (Q96PH1 whole entry, looked up): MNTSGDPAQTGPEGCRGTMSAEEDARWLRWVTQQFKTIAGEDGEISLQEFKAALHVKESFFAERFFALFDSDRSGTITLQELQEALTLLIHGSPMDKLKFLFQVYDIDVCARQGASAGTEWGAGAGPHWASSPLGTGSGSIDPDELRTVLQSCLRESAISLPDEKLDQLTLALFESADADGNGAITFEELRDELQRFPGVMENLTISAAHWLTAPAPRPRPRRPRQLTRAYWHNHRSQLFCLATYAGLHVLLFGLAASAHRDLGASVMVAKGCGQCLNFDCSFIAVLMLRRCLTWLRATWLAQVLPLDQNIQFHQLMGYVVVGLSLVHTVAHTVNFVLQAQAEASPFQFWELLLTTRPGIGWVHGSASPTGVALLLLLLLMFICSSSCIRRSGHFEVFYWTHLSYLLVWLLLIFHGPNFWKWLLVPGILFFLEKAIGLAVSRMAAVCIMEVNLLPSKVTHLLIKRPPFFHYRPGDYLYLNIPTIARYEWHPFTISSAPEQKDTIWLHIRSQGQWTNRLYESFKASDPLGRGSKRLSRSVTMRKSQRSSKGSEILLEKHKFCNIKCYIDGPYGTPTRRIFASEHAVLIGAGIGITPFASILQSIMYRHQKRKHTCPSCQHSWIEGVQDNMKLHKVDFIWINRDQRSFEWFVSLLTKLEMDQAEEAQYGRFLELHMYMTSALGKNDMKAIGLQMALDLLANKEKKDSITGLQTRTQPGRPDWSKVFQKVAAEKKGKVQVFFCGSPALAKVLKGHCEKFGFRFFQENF
Chain of NADPH oxidase 2 (Homo sapiens) (P04839 whole entry, looked up): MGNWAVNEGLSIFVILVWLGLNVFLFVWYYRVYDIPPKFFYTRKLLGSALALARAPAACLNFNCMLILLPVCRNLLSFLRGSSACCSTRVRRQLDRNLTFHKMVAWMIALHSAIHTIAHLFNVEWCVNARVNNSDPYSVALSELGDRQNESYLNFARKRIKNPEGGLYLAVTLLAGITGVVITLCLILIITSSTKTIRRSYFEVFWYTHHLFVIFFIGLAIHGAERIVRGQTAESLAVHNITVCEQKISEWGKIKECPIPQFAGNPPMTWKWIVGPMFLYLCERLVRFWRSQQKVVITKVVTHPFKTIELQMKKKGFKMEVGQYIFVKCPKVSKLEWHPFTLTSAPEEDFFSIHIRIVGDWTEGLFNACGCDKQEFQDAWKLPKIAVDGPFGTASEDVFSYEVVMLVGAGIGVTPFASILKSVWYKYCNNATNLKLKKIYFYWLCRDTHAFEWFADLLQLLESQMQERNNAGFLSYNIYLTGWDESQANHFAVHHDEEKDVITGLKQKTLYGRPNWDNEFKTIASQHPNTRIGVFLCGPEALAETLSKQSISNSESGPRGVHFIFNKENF

`C[C@H]1C2[C@H](Cc3ccccc3)NC(=O)[C@]23C(=O)NCC(=O)N2CCC[C@H]2C(=O)NC/C=C/CCC/C=C/C3[C@@H]2O[C@]12C` (stereo not given in full): the z-score in experiment [1] was 1.38 (inactive); in experiment [3], 1.44 (inactive); in experiment [4], -0.0812 (inactive); in experiment [5], 0.391 (inactive); in [6] it was 0.133 (inactive); in [7], 0.781. The values for the z-score in experiment [8], in [9] and in experiment [10] were 1.61 (inactive), -0.66 (inactive) and 1.88, respectively. This compound also yielded a composite z-score in experiment [2] of -0.103.

As for `COc1ccc([Si](C)(C)[C@@H]2[C@@H](CCO)O[C@]3(C(=O)N(Cc4cccc(N5CCOC5=O)c4)c4ccccc43)[C@H]2C)cc1`, the z-score is -0.196 (inactive) in experiment [1]; 31.3 (active) in experiment [3]; 29.8 (active) in experiment [4]; -0.28 (inactive) in [5]; 3.29 (inactive) in [6]; 0.715 in experiment [7]. For the same compound, the z-score in experiment [8] is -0.327 (inactive); in experiment [9], 2.15 (inactive); in [10] it was 1.98. The compound further registered a composite z-score in [2] of 0.0357.

For `O=C1OCC=C[C@H]2OC34C=CCN(Cn5nnc6ccccc65)C(=O)[C@H]3N(CCCCCO)C(=O)[C@@H]4[C@@H]12` (stereo not given in full), the z-score was 0.911 (inactive) in [1]; 0.896 (inactive) in experiment [3]; 0.212 (inactive) in experiment [4]; 1.11 (inactive) in [5]; 0.383 (inactive) in experiment [6]; -0.433 in experiment [7]. For the same compound, the z-score is 1.95 (inactive) in experiment [8], 0.223 (inactive) in experiment [9] and 1.32 in experiment [10]. In addition, the composite z-score in experiment [2] was -0.418.

In the case of `COC(=O)c1c(CC[C@@H](CO)NC(=O)N[C@@H](Cc2ccccc2)Cn2cc(-c3ccccn3)nn2)oc(C(=O)N2CCOCC2)c1C(=O)OC`, the z-score in experiment [1] was -0.55 (inactive); in experiment [3] it was 0.179 (inactive); in experiment [4], 0.571 (inactive); in experiment [5], 0.521 (inactive); in experiment [6] it was 0.729 (inactive); in [7], 0.291. Also, the z-score in experiment [8] was -1.76 (inactive); in experiment [9] it was -0.4 (inactive); in [10], -1.88. In experiment [2], this compound showed a composite z-score of 0.149.

On to `C=CCC(OC(C)=O)[C@@H]1[C@@H](N(Cc2ccc(-c3cccc(C(F)(F)F)c3)o2)C(=O)c2cccc3ccccc23)c2cc(OCCCO)ccc2N1C(=O)Cc1ccc2ccccc2c1` (stereo not given in full), for which the z-score in experiment [1] was -0.599 (inactive); in [3] it was 0.877 (inactive); in experiment [4], -0.397 (inactive); in experiment [5] it was 1.31 (inactive); in experiment [6], -0.449 (inactive); in experiment [7], 0.359. The z-score in experiment [8] was -2.15 (inactive); in experiment [9], -0.933 (inactive); in [10], -1.04. The compound further showed a composite z-score in experiment [2] of -0.147.

For the compound `O=C1O[C@H](c2ccccc2)[C@H](c2ccccc2)N2[C@H]1[C@@H](C(=O)NC[C@H](O)c1ccccc1)[C@]1(C(=O)Nc3ccc(C#CC4=CCCCC4)cc31)[C@H]2c1ccccc1OCCO`, the z-score in [1] was -0.161 (inactive); in experiment [3], 1.84 (inactive); in [4], 2.06 (inactive); in experiment [5], -0.932 (inactive); in experiment [6], 2.06 (inactive); in experiment [7] it was 0.233. Besides, the results for the z-score in experiment [8], in experiment [9] and in [10] were 1.42 (inactive), 1.04 (inactive) and 1.83, respectively. Further, in experiment [2], the composite z-score came to 0.199.

As for `COc1ccc([Si](C)(C)[C@@H]2[C@@H](CCn3cc([C@H](O)c4ccccc4)nn3)O[C@]3(C(=O)N(Cc4cccc(N5CCC5=O)c4)c4ccccc43)[C@H]2C)cc1`, the z-score in experiment [1] was -0.811 (inactive); in experiment [3], 10.4 (active); in experiment [4] it was 2.06 (inactive); in experiment [5], 0.538 (inactive); in experiment [6] it was 0.989 (inactive); in experiment [7] it was 0.135. The results for the z-score in experiment [8], in [9] and in experiment [10] were 0.702 (inactive), 1.4 (inactive) and 2.32, respectively. In experiment [2], this compound came in with a composite z-score of -0.144.

On to `COCC(=C=CC[C@H](O)c1cccc(OCCO)c1)C[C@H](O)c1cc(Cl)cc(Cl)c1O`, for which the z-score in experiment [1] was 0.652 (inactive); in experiment [3] it was 22.1 (active); in experiment [4], 5.78 (inactive); in experiment [5], 0.658 (inactive); in experiment [6], 1.21 (inactive); in experiment [7], 0.232. Further, the z-score is -0.707 (inactive) in experiment [8], -0.429 (inactive) in [9] and -1.25 in experiment [10]. The same compound yielded a composite z-score in [2] of 0.0012.

In the case of `OCCCC1=CC(C2CC2)N(Cc2cccc(OC(F)(F)F)c2)CC1` (stereo not given), the z-score in experiment [1] was -0.469 (inactive); in experiment [3] it was 1.82 (inactive); in experiment [4] it was 0.539 (inactive); in [5], 0.982 (inactive); in experiment [6] it was 0.675 (inactive); in experiment [7], 0.473. Besides, the figures for the z-score in experiment [8], in experiment [9] and in experiment [10] were -1.2 (inactive), -0.822 (inactive) and -1.48, respectively. This compound also yielded a composite z-score in [2] of -0.0813.

On to `CC(C)CN1C(=O)[C@@]2(c3ccc([N+](=O)[O-])cc3)CC(=O)N(C3CCCCC3)[C@@H]2c2ccc(CO)cc21`, for which the z-score is 0.511 (inactive) in [1]; 0.531 (inactive) in experiment [3]; 0.437 (inactive) in experiment [4]; 0.0909 (inactive) in [5]; 0.523 (inactive) in experiment [6]; -0.277 in experiment [7]. Besides, the values for the z-score in [8], in experiment [9] and in [10] were -0.717 (inactive), -0.778 (inactive) and -0.209, respectively. Besides, the composite z-score in experiment [2] was -0.191.

Take `O[C@@H](Cc1ccccc1)[C@@H](/C=C/C1CC1)NCc1cccc(Cl)c1`: the z-score in experiment [1] is -1.12 (inactive); in experiment [3], 1.27 (inactive); in experiment [4], 1.03 (inactive); in experiment [5], 0.972 (inactive); in [6], 0.721 (inactive); in [7], 0.528. Moreover, the z-score in experiment [8] is -0.115 (inactive); in experiment [9], -0.302 (inactive); in [10], -2.08. The same compound registered a composite z-score in [2] of -0.0295.

For `CCOC(=O)C[C@H]1[C@H](OC(=O)c2ccc(-c3ccccc3)cc2)[C@@H](NC(=O)c2ccccc2)c2cc(OCCCO)ccc2N1C(=O)Cc1ccc(OC)cc1`, the z-score in [1] was 0.118 (inactive); in [3] it was 1.93 (inactive); in experiment [4], 0.442 (inactive); in experiment [5] it was -0.113 (inactive); in experiment [6], 0.41 (inactive); in [7], -0.0916. Moreover, the z-score in experiment [8] was 1.31 (inactive); in experiment [9], -0.847 (inactive); in experiment [10], 2.5. The composite z-score in [2] was -0.0601.

As for `COC(=O)[C@H](Cc1ccccc1)N[C@H](/C=C/C1CC1)[C@@H](O)Cc1ccccc1`, the z-score in [1] is 1.85 (inactive); in experiment [3] it was 0.786 (inactive); in [4], -0.96 (inactive); in experiment [5], -0.868 (inactive); in experiment [6], -1.83 (inactive); in experiment [7], 2.14. The values for the z-score in experiment [8], in experiment [9] and in [10] were 0.455 (inactive), 0.0154 (inactive) and -2.49, respectively. In [2], this compound yielded a composite z-score of -0.235.

The values are drawn from PubChem BioAssay.
